G9a block: qHTS Assay for Inhibitors of Histone Lysine Methyltransferase G9a; Histone-lysine N-methyltransferase EHMT2 (Homo sapiens), Q96KQ7; G9a H3K9 monomethylation, AlphaScreen, 2 h; Potency, µM (highest dose often 102 µM), without a hit: at the highest dose activity, negative = inhibition, actives largely listed as inhibitors; actives 8.8% (n = 350,000); AID 504332, 2011; further: potency means the concentration at half of the fitted maximal effect; nearly all actives have a fitted effect of over 75% in size
Target sequence (Q96KQ7 913-1193 limits assumed): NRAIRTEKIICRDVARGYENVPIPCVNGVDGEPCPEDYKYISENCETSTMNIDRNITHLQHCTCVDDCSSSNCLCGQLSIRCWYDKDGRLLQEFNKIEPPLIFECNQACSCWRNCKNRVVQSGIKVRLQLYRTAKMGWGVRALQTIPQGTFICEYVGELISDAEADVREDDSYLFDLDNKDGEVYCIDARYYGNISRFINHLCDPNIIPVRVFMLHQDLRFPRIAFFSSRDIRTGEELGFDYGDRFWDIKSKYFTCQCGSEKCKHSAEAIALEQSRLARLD
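Step 1: enzyme (final 20 nM) with compound, 15 min RT. Step 2: substrate peptide 500 nM and SAM 20 uM, 2 h RT. Step 3: anti-H3K9me1 antibody and AlphaScreen beads, 10 min, then plate read.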
Tau ThT inhib: qHTS for Inhibitors of Tau Fibril Formation, Thioflavin T Binding; Microtubule-associated protein tau (Homo sapiens), P10636; recombinant tau K18 P301L, heparin-induced fibrillization, ThT fluorescence; Potency, µM (highest dose often 57.4 µM), inactives show top-dose activity, negative = inhibition, actives largely listed as inhibitors; actives 2.1% (n = 270,000); further: potency means the concentration at half of the fitted maximal effect; nearly all actives have a fitted effect of over 55% in size
Target sequence (P10636 561-689 P618L limits assumed): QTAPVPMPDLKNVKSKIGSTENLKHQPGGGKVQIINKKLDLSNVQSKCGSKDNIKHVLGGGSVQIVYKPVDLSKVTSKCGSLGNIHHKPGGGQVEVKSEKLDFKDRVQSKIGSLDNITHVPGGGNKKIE
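Aggregation was driven by heparin (20 uM final) acting on recombinant tau […] bearing P301L in 100 mM sodium acetate pH 7; fibrils were detected with Thioflavin T.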
FBPA coupling cs: qHTS Assay for Inhibitors of Fructose-1,6-bisphosphate Aldolase from Giardia Lamblia: Coupling assay counterscreen; activity change, negative = inhibition, % at 58.2 µM, hits read low; AID 2472, 2010; coupling enzyme system counterscreen, AmpLite Red fluorescence; actives 0.67% (n = 290,000); in the data active means activity change below about -30%
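Activity here indicates interference with the coupling reaction, not aldolase inhibition. Compounds at 57.5 uM final met coupling enzymes for 10 min at RT; substrate and AmpLite Red detection followed, with a 525/598 nm fluorescence read after 20 min.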
Tau FP inhib: qHTS for Inhibitors of Tau Fibril Formation, Fluorescence Polarization. Microtubule-associated protein tau (Homo sapiens), P10636. K18 P301L tau heparin fibrillization, Alexa594 FP, 6 h. Potency, µM (highest dose often 57.7 µM), without a hit: at the highest dose activity, negative = inhibition, hits mostly inhibitors. actives 0.39% (n = 280,000). AID 1468, 2008; further: potency means the concentration at half of the fitted maximal effect; nearly all actives have a fitted effect of over 55% in size
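Compound effects on tau fibrillization are measured by Alexa 594 fluorescence polarization (ex 555, em 632 nm). K18 P301L tau is used at 15 uM with 0.24 uM labeled tracer, and 20 uM heparin induces aggregation over 6 hr at 37 C.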
Sfp PPTase inh: qHTS Assay for Inhibitors of Bacillus subtilis Sfp phosphopantetheinyl transferase (PPTase); 4'-phosphopantetheinyl transferase ffp (Bacillus subtilis), Q9F4F7; Biochemical Sfp PPTase activity, qHTS; Potency, µM, inactives show largest response in the series, negative = inhibition, actives largely listed as inhibitors; actives 3.5% (n = 310,000);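 further: the enzyme is Sfp with the accession as filed and its product quenches rhodamine fluorescence; potency means the concentration at half of the fitted maximal effect; 0% = enzyme reaction without inhibitor and -100% = no enzyme wells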
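Compounds were incubated with enzyme (final 15 nM) for 15 min at room temperature before substrate addition started the reaction. Fluorescence at 525 nm excitation, 598 nm emission was recorded immediately and after 30 minutes.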
Tau fluor counter: Counterscreen qHTS for Inhibitors of Tau Fibril Formation, Fluorescence Polarization; AID 1463, 2008; Potency, µM (titrated, usually from 57.7 µM), without a hit: at the top dose activity change, negative = decrease; tau K18 P301L (four-repeat tau fragment) Alexa594 fluorescence, heparin fibrillization; actives 0.93% (n = 280,000); further: potency means the concentration at half of the fitted maximal effect; nearly all actives have a fitted effect of over 55% in size
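Human K18 P301L tau (15 uM unlabeled plus 0.24 uM Alexa 594-labeled, final) in 100 mM sodium acetate pH 7 was mixed with compound and 20 uM heparin and incubated 6 hr at 37 C.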
* marks the source's active call; other numbers are inactive results; ? = inconclusive; . = no result given; [ ] = another dose, or the depositor's remark. In the library only some 11% were active in any assay of this set; here they are far more common. Unless noted, the call rests on the fitted dose curve; in most records, active means well fitted curve in the direction sought with a large enough effect; inconclusive means small, poorly fitted or top-dose-only effect, or another doubt; inactive means no such curve, though single readings can be large; an effect the other way counts as inactive or inconclusive. Unless noted, on the % scale 0 is the no-effect control and ±100 the full control effect.

SMILES | G9a block | Tau ThT inhib | FBPA coupling cs | Tau FP inhib | Sfp PPTase inh | Tau fluor counter
Cc1cccc2cc(C(c3nnnn3Cc3ccc4c(c3)OCO4)N3CCCC3)c(=O)[nH]c12 (stereo not given) | 18µM* | -6% | -19 | -1% | 56µM* | -3%
O=C(CCC(=O)c1ccc(-c2ccccc2)cc1)Nc1cccnc1 | 50µM* | . | 0 | 9% | -4% | 5%
COc1ccc(Cn2c(SCc3ccc(C)cc3)nc3cc(OC)c(OC)cc3c2=N)cc1Cl | 40µM* | ? | -7 | 6% | 4µM* | 0%
O=C(CSc1nncn2c1cc1sccc12)Nc1ccc(Br)cc1F | -4%[59 µM] | -7% | . | -15% | . | -19%
CCOC(=O)c1cnc(SCC)[nH]c1=O | 7%[12.7 µM] | -1% | -5 | -8% | 12% | -2%
O=C(Nc1nc2ccc(Cl)cc2s1)c1ccc(N2CCCCC2)c([N+](=O)[O-])c1 | -17%[12.7 µM] | 1.3µM* | 0 | -19% | 9% | -15%
COCCN1CN(S(=O)(=O)c2ccccc2)c2nc3ccccc3nc21 | -45%[12.7 µM] | 5% | 0 | 7% | 23% | 8%
Cc1cccc(NC(=O)Cn2c(=O)nc(-c3ccccc3)c3ccccc32)c1C | 1%[12.7 µM] | 4% | . | 2% | . | 7%
CCOc1ccc(-c2csc(Cn3c(CN4CCN(C)CC4)nc4ccccc4c3=O)n2)cc1 | 22µM* | -8% | -5 | -2% | ? | -4%
COc1cc(/C=C2/C(=O)N(c3cccc(Br)c3)N=C2C)cc(OC)c1O | 10µM* | . | -3 | . | ? | .
Cc1cccc(CCN2CCN=C2Nc2ccccc2)c1 | 11%[2.33 µM] | . | . | . | . | .
O=C(NCCCNC(=O)c1cncc(O)c1)c1cncc(O)c1 | 50µM* | -2% | 3 | -3% | 1% | 1%
CC(=O)Nc1ccc(NC(=O)C(C)OC(=O)CCC2CCCC2)cc1 (stereo not given) | 35µM* | . | . | . | . | .
O=C(COC(=O)c1cc(Cl)ccc1O)NCCNC(=O)COC(=O)c1cc(Cl)ccc1O | 40µM* | . | 1 | . | 10% | .
CCOCCCNCc1ccc(OC)cc1 | -21%[12.7 µM] | -5% | -1 | 3% | -4% | 0%
CC1CCCN(c2nc(NCc3ccco3)nc(N)c2[N+](=O)[O-])C1 (stereo not given) | ? | -5% | -1 | 3% | -7% | -11%
Cc1ccc(C(=O)NC(=S)Nc2cccnc2Cl)cc1 | ? | . | -4 | . | 56µM* | .
CC[N+](CC)(CC)CCCCOc1ccc2c(c1)C(=O)c1cc(OCCCC[N+](CC)(CC)CC)ccc1-2 | ? | ? | -3 | 2% | -13% | -17%
Cc1c(NC(=S)N/N=C/c2ccc(Br)cc2)c(=O)n(-c2ccccc2)n1C | -47% | . | 0 | -3% | 18% | 2%
Oc1c(C=NCc2ccccc2)sc2ccccc12 | ? | ? | -2 | 4% | 10% | -6%
Brc1cccc(OCCCCn2cncn2)c1 | 25µM* | . | -4 | . | ? | .
COc1cc(NC(=O)Cn2cnc(S(=O)(=O)N3CCC(C)CC3)c2)cc(OC)c1OC | -13% | . | . | . | 11% | .

Screening results as filed in PubChem.
